Several values for one entry are separate records, joined by “and”; a condition that tells them apart may be missing. Equal entries are not always repeated.
Experiments:
Experiment in all cases: growth inhibition (% activity, log2 RLU normalised to DMSO / staurosporine); higher = more growth inhibition
Details in all cases: 33 µM
DIPGX29 = test system: DIPGX29 (H3.3 K27M diffuse intrinsic pontine glioma line)
Procedure, shortened: (§1)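 For each approved drug, the growth-inhibition value is the replicate median of per-plate normalised CellTiter-Glo data. Luminescence was log2-transformed and expressed as % activity between solvent and positive control wells. Drugs were applied in triplicate at a single final concentration of about 33 μM for 7 days at 37 °C, 5% CO2 to pHGG cell lines and H9-derived neural stem cells.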

DIPGX37 = test system: DIPGX37 (H3.3 K27M diffuse intrinsic pontine glioma line)
Procedure, shortened: as §1

DIPGX7 = test system: DIPGX7 (H3.3 K27M diffuse intrinsic pontine glioma line)
Procedure, shortened: as §1

DIPGX9 = test system: DIPGX9 (diffuse intrinsic pontine glioma line)
Procedure, shortened: as §1

HGGX39 = test system: HGGX39 (paediatric high-grade glioma line)
Procedure, shortened: as §1

HGGX6 = test system: HGGX6 (H3.3 G34R paediatric high-grade glioma line)
Procedure, shortened: as §1

HNSC = test system: HNSC
Procedure, shortened: as §1

SUDIPGIV = test system: SUDIPGIV (diffuse intrinsic pontine glioma line)
Procedure, shortened: as §1

SUDIPGVI = test system: SUDIPGVI (diffuse intrinsic pontine glioma line)
Procedure, shortened: as §1

SUDIPGXIII = test system: SUDIPGXIII (diffuse intrinsic pontine glioma line)
Procedure, shortened: as §1

Structure (SMILES)	growth inhibition (DIPGX29)	growth inhibition (DIPGX37)	growth inhibition (DIPGX7)	growth inhibition (DIPGX9)	growth inhibition (HGGX39)	growth inhibition (HGGX6)	growth inhibition (HNSC)	growth inhibition (SUDIPGIV)	growth inhibition (SUDIPGVI)	growth inhibition (SUDIPGXIII)
O=C(CCCCCCC(=O)Nc1ccccc1)NO	46.8%	23.9%	51.7%	49.5%	18.5%	33.7%	70.6%	44.9%	38.5%	28%
O=C(O)c1cc(-c2ccccc2)nc2ccccc12	0.382%	2.97%	0.465%	2.04%	1.46%	1.01%	-0.619%	-1.08%	2.54%	0.975%
Cc1nc2n(c(=O)c1CCN1CCC(c3noc4cc(F)ccc34)CC1)CCCC2O (stereo not drawn)	-0.21%	-0.0675%	0.542%	0.251%	1.52%	-1.12%	23.4%	2.36%	-0.7%	-0.0722%
CCn1cc(C(=O)O)c(=O)c2cc(F)c(N3CCNCC3)cc21	-0.303%	1.84%	0.79%	0.854%	3.3%	2.09%	3.22%	-0.867%	0.897%	3.56%
NC(=O)c1ncn([C@@H]2O[C@H](CO)[C@@H](O)[C@H]2O)c1N	1.44%	1.81%	1.73%	2.02%	2.08%	0.815%	5.91%	0.00762%	2.75%	-1.11%
CC(C(=O)O)c1ccc2c(c1)Cc1cccnc1O2 (stereo not drawn)	0.469%	2.25%	2.38%	1.73%	3.25%	2.19%	2.91%	-1.77%	3.45%	-1.63%
C#Cc1cccc(Nc2ncnc3cc(OCCOC)c(OCCO)cc23)c1	6.22%	3.87%	4.89%	4.84%	9.77%	9.46%	31.8%	-3.74%	2.81%	0.549%
Nc1[nH]cnc2ncnc1-2	-2.79% and 0.888% and 0.703%	-2.72% and -1.28% and 1.74%	-0.783% and 2.97% and -0.884%	-3.07% and 2.41% and -1.07%	-1.64% and 3.54% and 2.19%	-4.48% and -0.101% and -1.37%	–	-2.98% and 0.339% and 0.701%	-1.95% and 3.66% and 1.39%	-0.991% and 0.292% and 0.516%
COC1=C(OC)C(=O)C(CCCCCCCCCCO)=C(C)C1=O	3.13%	3.03%	2.61%	2.12%	2.64%	3.84%	5.4%	1.6%	3.24%	2.03%
CC1(C)O[C@@H]2C[C@H]3[C@@H]4C[C@H](F)C5=CC(=O)C=C[C@]5(C)[C@@]4(F)[C@@H](O)C[C@]3(C)[C@]2(C(=O)CO)O1	5.9%	6.05%	2.96%	7.24%	5.97%	3.53%	1.69%	1.18%	3.97%	-0.393%
C=C1/C(=C\C=C2/CCC[C@]3(C)[C@@H]([C@H](C)CCCC(C)C)CC[C@@H]23)C[C@@H](O)C[C@@H]1O	-0.46%	2.45%	4.43%	1.86%	3.21%	3.92%	1.06%	0.347%	1.52%	0.72%
[Na+].[Na+].[Na+].[O]=[V]([O-])([O-])[O-]	-1.42%	0.923%	-1.78%	0.306%	0.285%	-0.94%	-0.354%	-2.76%	-0.971%	1.36%
CCOC(=O)[C@H](CCc1ccccc1)N[C@@H](C)C(=O)N1C(=O)N(C)C[C@H]1C(=O)O	-1.26%	0.599%	-0.344%	-0.304%	-1.03%	-1.84%	1.56%	-1.04%	-1.53%	1.71%
C=Cc1c(C)c2cc3nc(cc4[nH]c(cc5nc(cc1[nH]2)C(C)=C5CCC(=O)O)c(CCC(=O)OC)c4C)C1(C)C3=CC=C(C(=O)OC)C1C(=O)OC (stereo not drawn)	0.0791%	-1.21%	0.254%	-0.022%	1.95%	0.712%	2.35%	-0.469%	-1.11%	-2.15%
CCOC(=O)C1=C(COCCN)NC(C)=C(C(=O)OC)C1c1ccccc1Cl (stereo not drawn)	15% and 3.31%	4.6% and -0.383%	5.13% and -0.147%	4.27% and -0.283%	6.07% and -2.96%	6.22% and 0.934%	–	1.11% and -4.26%	3.83% and -2%	0.181% and 0.61%
COc1cc2nccc(Oc3ccc(NC(=O)C4(C(=O)Nc5ccc(F)cc5)CC4)cc3)c2cc1OC	2.36%	6.14%	9.24%	6.67%	4.78%	17.7%	42%	0.288%	5.98%	2%

— the supplement of paper PMC8253809
